Measured values as given in PubChem BioAssay.
A number with no mark means an inactive call. How the calls were made is not given here.

target: Pantothenate synthetase (Mycobacterium tuberculosis (strain ATCC 25618 / H37Rv)) (UniProt P9WIL5); assay: Recombinant Mtb pantothenate synthetase (PanC) inhibitors, coupled enzyme, confirmatory (AID 375); conditions: coupled enzyme assay; at 10 µM, hits give high values;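 further: 0% = full reaction with vehicle and 100% = no enzyme background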
Sequence (P9WIL5 whole entry, looked up): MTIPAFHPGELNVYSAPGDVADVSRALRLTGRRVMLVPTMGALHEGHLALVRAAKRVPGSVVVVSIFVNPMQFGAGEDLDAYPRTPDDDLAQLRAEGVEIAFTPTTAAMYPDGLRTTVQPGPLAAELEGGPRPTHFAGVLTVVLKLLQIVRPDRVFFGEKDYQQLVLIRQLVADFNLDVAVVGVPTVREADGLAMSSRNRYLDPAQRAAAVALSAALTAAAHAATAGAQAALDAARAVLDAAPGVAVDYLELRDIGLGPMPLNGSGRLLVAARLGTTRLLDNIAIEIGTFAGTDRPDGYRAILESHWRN

Row | SMILES | inhibition
1 | O=C(NCCN1CCOCC1)C1CCC(=O)N1Cc1ccccc1Cl (configuration not stated) | 0%
2 | CCOC(=O)c1[nH]c2ccc(Br)cc2c1NC(=O)CNC | 4%
3 | Cc1onc(-c2ccccc2)c1C(=O)NCc1cccnc1 | 10%
4 | O=C(Cn1nnc2c(cnn2-c2ccc(F)cc2)c1=O)c1ccccc1F | 1%
5 | CCOC(=O)c1[nH]c2cc(OC)c(OC)cc2c1NC(=O)C(C)N1CCN(Cc2ccccc2)CC1 (configuration not stated) | 1%
6 | COc1cc2c(cc1OC)C(c1cccnc1)CC(=O)N2 (configuration not stated) | 5%
7 | COCCn1c(SCC(=O)c2ccccc2)nc2c(c1=O)SC(C)C2 (configuration not stated) | 0%
8 | C=CCn1c(SCC(=O)Nc2ccccc2OC)nnc1-c1ccco1 | 4%
9 | Cc1nn(-c2ccccc2)c2sc(C(=O)N3CCOCC3)cc12 | 0%
10 | CCn1nnc(-c2ccccc2NC(=O)c2ccc(-n3cnnn3)cc2)n1 | 9%
11 | O=C(Nc1ncc2c(n1)CC(c1ccccc1)CC2=O)c1ccco1 (configuration not stated) | 3%
12 | Cc1ccnc(NC(=O)CCC(=O)N(CC(=O)NC2CCCCC2)c2cccc(C)c2C)c1 | 0%
13 | CC(C)(C)NC[C@H](O)COc1nsnc1N1CCOCC1 | 2%
14 | O=P(O)(O)c1ccccc1OCCOCCOc1ccccc1P(=O)(O)O | 4%
15 | CCOC(=O)C1=C(c2ccccc2)NC(=O)NC1c1ccc(N(C)C)cc1 (configuration not stated) | 0%
16 | O=C(c1nc2n(n1)C(c1ccc(Cl)cc1)C=C(c1ccccc1)N2)N1CCOCC1 (configuration not stated) | 0%
17 | O=C(NCC(=O)N1CCC(N2CCCCC2)CC1)C1CCCCC1 | 3%
